Records with an inconclusive call do not appear. Activity calls are given as the source filed them.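 Rule for the calls, unless noted: active = binding below the plate cutoff, the plate median minus 3 SD, with a reading above zero; inconclusive = below the plate cutoff but reading exactly zero; inactive = the rest.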
Columns and labels:
[1] = rapamycin-like changes in RPL19A-GFP expression – cell-based, S. cerevisiae, multiplex flow cytometry, primary screen (AID 1862; in the data active = percent of DMSO control GFP below about 86%;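 note: lower values mimic rapamycin by blocking the RPL19A rise seen in DMSO cells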); settings: S. cerevisiae RPL19A-GFP strain, flow cytometry fluorescence, 3 h; at 10 µM; stronger effect = lower value
[2] = TOR pathway GLN3 branch reporter MEP2-GFP changes – S. cerevisiae, multiplex flow cytometry, primary screen (AID 1867;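 active = GFP response, as percent of the DMSO control, above the screen-wide mean plus 3 SD, about 139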;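 note: median GFP channel fluorescence of barcode-gated MEP2-GFP cells measured by flow cytometry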); settings: S. cerevisiae MEP2-GFP strain, 3 h, at 10 µM, stronger effect = higher value, 100% means same as DMSO wells
[3] = TOR pathway RTG branch CIT2 reporter changes – S. cerevisiae, GFP fusion, multiplex flow cytometry, primary screen (AID 1870;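 active = percent response above a set limit, the screen-wide mean plus 3 SD, cut at about 130% in these data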;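 note: barcoded CIT2-GFP strain pooled with four other GFP strains with rapamycin as positive control; median GFP fluorescence per well over plate mean of DMSO wells so 100% = DMSO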); settings: S. cerevisiae CIT2-GFP expression, 3 h, at 10 µM, stronger effect = higher value
[4] = TOR pathway LAP4-GFP level changes – S. cerevisiae, multiplex flow cytometry, primary screen (AID 1873;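 active = GFP signal, as percent of the solvent control, above the screen mean plus 3 SD, about 149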); settings: S. cerevisiae LAP4-GFP expression, 3 h, at 10 µM, stronger effect = higher value
[5] = yeast AGP1-GFP level changes, GLN3 branch – cell-based, multiplex flow cytometry, S. cerevisiae, primary screen (AID 1887;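 active = GFP signal above the screen-wide mean plus 3 SD, that is over about 124.5% of the solvent control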;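 note: AGP1-GFP fusion strain of S. cerevisiae within a five-strain barcoded multiplex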); settings: 3 h, at 10 µM, stronger effect = higher value
[6] = reduced mouse 2C T cell binding to pMHC/ICAM-1 vesicles – MLPCN validation set, flow cytometry, LFA-1/ICAM-1 modulator project, pilot screen (AID 2523;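 active = response below a set limit, under 55% cells CD8-positive and vesicle-bound, and CD8 cells' 90th-percentile brightness under 279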;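 for vesicle binding response: mean PE anti-B7-1 fluorescence of CD8+ cells relative to row control; 100% = QL9-loaded vesicles with DMSO vehicle in the same plate row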); settings: 2C mouse CD8+ T cells, at 7 µM, stronger effect = lower value; double positive events: measured here: CD8+/vesicle+ event percentage
[7] = target: Integrin beta-1 (Homo sapiens) + Integrin alpha-4 (Homo sapiens) (UniProt P13612+P05556); experiment: alpha4beta1 integrin LIBS antibody binding reduction – U937 cells, HUTS-21 mAb, flow cytometry, validation set, VLA-4 allosteric modulator project, pilot screen (AID 2674;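 active = inhibition above 50%, about 3 SD of the validation set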;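 note: antibody binding induced by the VLA-4 ligand LDV present at three times its Kd; 0% = LDV ligand with antibody and no compound and 100% = antibody without LDV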); settings: HUTS-21 LIBS mAb binding, at 6.7 µM, stronger effect = higher value, binding induced by LDV ligand
[8] = calorie-restriction mimetic ROS inhibitors, yeast – validation compound set, pilot screen (AID 2706;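 active = superoxide response below 65% of plate, a cut near 3 SD across the whole screen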;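 note: yeast exposed to compound for one week at 30 degrees C before staining; 100% = mean of all compound wells on the same plate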); settings: S. cerevisiae aging, superoxide DHE fluorescence; at 10 µM, stronger effect = lower value
[9] = target: Beta-adrenergic receptor kinase 1 (Homo sapiens) (UniProt P25098); experiment: GRK2 binders displacing RNA aptamer, biochemical, validation, human GRK2, bead flow cytometry (AID 488806;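 active = aptamer binding inhibition above 30%, about 3 SD of noise from non-fluorescent compounds; inactive = inhibition at or below 30%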); settings: bead-bound GRK2, FAM-aptamer displacement, at 10 µM, stronger effect = higher value
[10] = target: Beta-2 adrenergic receptor (Homo sapiens) (UniProt P07550); experiment: agonist-induced loss of surface beta2AR – cell-based, FAP fluorogen, flow cytometry, validation set, pilot screen (AID 504459;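 active = percent response above 42, roughly 3 SD of non-fluorescent test compounds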;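 note: agonist-driven loss of surface beta2AR via internalization measured by FAP dye flow cytometry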); settings: Am2.2-beta2AR cells, at 10 µM, stronger effect = higher value
[11] = target: AP-2 complex subunit beta (Homo sapiens) (UniProt P63010); experiment: beta-arrestin/AP2 interaction blockers – biochemical, validation set, GST-AP2 beads, flow cytometry, pilot screen (AID 504541;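 active = inhibition above 54%, about 3 SD of non-fluorescent compounds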;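 note: AP2 carries R879A mutation and is captured from E. coli lysate; bead-bound FITC arrestin peptide fluorescence measuring arrestin peptide binding to AP2; 0% = DMSO wells and 100% = excess unlabeled arrestin peptide control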); settings: FITC arrestin peptide, at 10 µM, stronger effect = higher value, AP2 beta2 appendage fragment, R879A mutant
[12] = cytosolic pH regulators acting via V-ATPase – S. cerevisiae, pHLuorin, HTS validation (AID 504600; in the data active = response above about 15%;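 note: plate controls were DMSO for no effect and reference compound for full effect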); settings: V-ATPase proton transport, at 10 µM, stronger effect = higher value
[13] = test system: anti-desmoglein-3 scFv antibody binding to human DSG3; experiment: blockers of pathogenic pemphigus antibody–desmoglein-3 binding – biochemical, validation compound set, bead-based, flow cytometry, pilot screen (AID 588368); settings: Protein G beads, DSG3-Fc, scFv-GFP binding, at 10 µM, stronger effect = lower value;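 note: signal is the median channel fluorescence of bead-bound GFP antibody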
[14] = Nile Red efflux blockade in pump-expressing yeast – validation compound set, multiplex, phenotypic, pilot screen (AID 588506;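 active = efflux inhibition above 0.42, the validation set average plus 4 SD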;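 note: Nile Red retained in cells so higher fluorescence means more efflux inhibition; 0 = negative control wells and 1 = enniatin B 25 µM full block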); settings: S. cerevisiae pump-expressing triplex, Nile Red efflux flow cytometry; at 10 µM; stronger effect = higher value; the pumps come from Candida albicans
[15] = target: ATP-binding cassette sub-family B member 6 (Homo sapiens) (UniProt Q9NP58); experiment: blockers of ABCB6-driven porphyrin uptake – K562-ABCB6 cells, flow cytometry, validation set, pilot screen (AID 588550;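 active = inhibition above the screen-wide mean plus 3 SD, about 51%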;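 note: 0% = DMSO wells and 100% = benzethonium chloride 70 µM positive control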); settings: K562-ABCB6 porphyrin accumulation, 1 h, at 10 µM, stronger effect = higher value
[16] = AML differentiation inducers, ER-HoxA9 marrow cells – cell-based, GFP/MAC1 double positive, flow cytometry, validation set, primary screen (AID 588685;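 active = differentiation response of at least 50%, scaled between solvent and reference control, from cells with both markers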;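 note: compound exposure lasts four days before antibody staining and flow analysis; 0% = DMSO wells and 100% = 5 µM fulvestrant positive control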); settings: stronger effect = higher value, normalized: vehicle 0, fulvestrant 100

ATP-binding cassette sub-family B member 6 (Homo sapiens), sequence (Q9NP58 whole entry, looked up): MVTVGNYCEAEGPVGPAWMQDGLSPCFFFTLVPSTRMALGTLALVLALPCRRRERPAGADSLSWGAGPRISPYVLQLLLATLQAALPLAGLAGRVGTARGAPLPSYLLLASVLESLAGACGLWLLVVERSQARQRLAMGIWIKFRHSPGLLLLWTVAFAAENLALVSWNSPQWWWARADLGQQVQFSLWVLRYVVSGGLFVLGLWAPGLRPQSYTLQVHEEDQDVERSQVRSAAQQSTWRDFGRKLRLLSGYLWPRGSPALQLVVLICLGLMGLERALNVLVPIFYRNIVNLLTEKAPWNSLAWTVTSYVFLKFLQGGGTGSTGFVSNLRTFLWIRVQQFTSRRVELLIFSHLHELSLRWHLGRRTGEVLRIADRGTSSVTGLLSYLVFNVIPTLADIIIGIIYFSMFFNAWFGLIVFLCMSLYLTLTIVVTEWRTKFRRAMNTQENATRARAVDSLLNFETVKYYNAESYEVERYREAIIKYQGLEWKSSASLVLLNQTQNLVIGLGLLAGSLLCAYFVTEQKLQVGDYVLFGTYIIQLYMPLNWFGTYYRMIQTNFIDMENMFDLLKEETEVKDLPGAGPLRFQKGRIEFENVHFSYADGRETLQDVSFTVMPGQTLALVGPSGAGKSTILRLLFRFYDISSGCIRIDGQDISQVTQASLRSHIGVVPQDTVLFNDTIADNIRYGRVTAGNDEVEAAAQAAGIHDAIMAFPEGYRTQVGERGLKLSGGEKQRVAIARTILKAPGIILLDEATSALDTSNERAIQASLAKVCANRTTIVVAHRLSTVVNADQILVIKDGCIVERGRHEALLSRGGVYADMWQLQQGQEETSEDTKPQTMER
AP-2 complex subunit beta (Homo sapiens), sequence (P63010 whole entry, looked up, the tested form may be a part, one chain of several): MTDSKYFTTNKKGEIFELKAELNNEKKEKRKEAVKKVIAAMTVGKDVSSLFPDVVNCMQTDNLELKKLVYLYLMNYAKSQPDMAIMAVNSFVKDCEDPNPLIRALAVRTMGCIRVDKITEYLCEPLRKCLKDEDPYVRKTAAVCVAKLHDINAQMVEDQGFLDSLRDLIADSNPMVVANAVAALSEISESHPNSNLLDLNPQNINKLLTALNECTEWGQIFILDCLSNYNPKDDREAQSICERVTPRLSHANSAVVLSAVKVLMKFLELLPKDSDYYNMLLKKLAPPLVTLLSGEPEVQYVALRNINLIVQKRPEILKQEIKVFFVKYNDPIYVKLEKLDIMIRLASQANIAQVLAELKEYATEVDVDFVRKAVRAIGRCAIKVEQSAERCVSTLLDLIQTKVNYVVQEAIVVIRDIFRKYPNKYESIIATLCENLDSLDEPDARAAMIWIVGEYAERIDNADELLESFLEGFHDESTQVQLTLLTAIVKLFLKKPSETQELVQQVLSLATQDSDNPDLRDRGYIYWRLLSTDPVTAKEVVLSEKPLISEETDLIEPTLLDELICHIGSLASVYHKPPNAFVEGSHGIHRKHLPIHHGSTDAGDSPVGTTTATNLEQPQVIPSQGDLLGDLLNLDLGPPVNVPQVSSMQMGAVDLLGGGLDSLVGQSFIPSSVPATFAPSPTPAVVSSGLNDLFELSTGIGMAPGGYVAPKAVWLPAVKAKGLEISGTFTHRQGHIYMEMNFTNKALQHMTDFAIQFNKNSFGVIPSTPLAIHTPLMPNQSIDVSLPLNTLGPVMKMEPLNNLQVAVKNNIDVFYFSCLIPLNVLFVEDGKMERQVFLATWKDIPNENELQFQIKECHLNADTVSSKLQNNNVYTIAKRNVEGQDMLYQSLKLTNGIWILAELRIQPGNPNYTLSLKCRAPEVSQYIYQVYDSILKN
Beta-2 adrenergic receptor (Homo sapiens), sequence (P07550 whole entry, looked up): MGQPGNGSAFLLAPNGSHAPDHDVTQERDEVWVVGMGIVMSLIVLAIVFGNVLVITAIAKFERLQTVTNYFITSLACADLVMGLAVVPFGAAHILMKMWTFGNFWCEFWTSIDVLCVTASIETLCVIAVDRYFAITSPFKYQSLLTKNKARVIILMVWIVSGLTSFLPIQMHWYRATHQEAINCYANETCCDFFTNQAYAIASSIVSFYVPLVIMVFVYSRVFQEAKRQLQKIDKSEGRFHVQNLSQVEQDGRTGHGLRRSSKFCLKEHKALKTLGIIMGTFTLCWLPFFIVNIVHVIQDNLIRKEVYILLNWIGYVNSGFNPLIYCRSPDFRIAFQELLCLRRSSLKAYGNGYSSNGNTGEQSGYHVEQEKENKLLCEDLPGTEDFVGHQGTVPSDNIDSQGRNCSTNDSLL
Integrin beta-1 (Homo sapiens) + Integrin alpha-4 (Homo sapiens), sequence (P05556 whole entry, looked up): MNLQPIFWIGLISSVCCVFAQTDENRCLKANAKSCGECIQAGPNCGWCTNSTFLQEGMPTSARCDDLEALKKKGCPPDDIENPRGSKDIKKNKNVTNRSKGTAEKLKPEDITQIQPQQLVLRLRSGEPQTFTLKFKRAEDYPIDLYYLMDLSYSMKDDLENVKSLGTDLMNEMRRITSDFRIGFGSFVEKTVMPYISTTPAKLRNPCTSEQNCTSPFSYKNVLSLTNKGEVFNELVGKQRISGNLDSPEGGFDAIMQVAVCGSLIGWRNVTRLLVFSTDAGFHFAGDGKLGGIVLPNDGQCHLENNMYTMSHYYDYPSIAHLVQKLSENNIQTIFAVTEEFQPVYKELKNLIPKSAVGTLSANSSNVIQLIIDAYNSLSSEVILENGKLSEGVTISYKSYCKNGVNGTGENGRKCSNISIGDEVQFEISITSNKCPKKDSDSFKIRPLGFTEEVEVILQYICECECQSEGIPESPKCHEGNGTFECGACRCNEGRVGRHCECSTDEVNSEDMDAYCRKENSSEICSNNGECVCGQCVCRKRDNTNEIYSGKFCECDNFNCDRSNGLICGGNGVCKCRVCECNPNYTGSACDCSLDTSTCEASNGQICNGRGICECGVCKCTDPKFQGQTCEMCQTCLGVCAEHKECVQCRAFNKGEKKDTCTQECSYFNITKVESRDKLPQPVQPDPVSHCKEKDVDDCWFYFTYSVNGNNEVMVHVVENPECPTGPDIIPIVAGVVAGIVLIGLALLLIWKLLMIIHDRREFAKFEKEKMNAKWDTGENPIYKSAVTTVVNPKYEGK
Integrin beta-1 (Homo sapiens) + Integrin alpha-4 (Homo sapiens), sequence (P13612 whole entry, looked up): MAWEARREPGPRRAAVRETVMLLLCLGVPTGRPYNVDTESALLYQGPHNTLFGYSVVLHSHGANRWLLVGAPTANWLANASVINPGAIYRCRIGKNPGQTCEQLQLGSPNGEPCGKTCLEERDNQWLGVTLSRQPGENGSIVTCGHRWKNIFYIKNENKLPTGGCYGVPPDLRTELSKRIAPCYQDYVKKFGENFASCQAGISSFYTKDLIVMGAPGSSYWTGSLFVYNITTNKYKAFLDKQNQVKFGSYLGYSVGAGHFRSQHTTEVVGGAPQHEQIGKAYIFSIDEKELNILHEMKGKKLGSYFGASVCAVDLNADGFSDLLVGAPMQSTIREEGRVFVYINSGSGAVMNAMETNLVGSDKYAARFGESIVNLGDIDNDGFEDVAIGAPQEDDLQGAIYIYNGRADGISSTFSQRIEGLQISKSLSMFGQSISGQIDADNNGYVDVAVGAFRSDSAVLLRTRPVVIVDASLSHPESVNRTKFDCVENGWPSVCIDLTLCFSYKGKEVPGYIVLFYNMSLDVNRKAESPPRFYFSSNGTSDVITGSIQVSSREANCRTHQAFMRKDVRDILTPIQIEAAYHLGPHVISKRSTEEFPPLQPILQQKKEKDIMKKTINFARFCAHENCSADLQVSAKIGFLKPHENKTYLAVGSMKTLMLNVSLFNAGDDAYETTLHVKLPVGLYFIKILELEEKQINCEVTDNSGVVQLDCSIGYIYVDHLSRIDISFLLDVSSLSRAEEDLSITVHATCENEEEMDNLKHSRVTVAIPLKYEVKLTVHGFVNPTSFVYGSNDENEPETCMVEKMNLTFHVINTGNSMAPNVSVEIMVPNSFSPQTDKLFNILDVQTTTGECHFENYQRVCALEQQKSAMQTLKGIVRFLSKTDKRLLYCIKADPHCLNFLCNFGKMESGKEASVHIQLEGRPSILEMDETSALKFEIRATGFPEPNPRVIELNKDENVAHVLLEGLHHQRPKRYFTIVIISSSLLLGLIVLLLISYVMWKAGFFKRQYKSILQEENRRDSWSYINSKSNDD
Beta-adrenergic receptor kinase 1 (Homo sapiens), sequence (P25098 whole entry, looked up): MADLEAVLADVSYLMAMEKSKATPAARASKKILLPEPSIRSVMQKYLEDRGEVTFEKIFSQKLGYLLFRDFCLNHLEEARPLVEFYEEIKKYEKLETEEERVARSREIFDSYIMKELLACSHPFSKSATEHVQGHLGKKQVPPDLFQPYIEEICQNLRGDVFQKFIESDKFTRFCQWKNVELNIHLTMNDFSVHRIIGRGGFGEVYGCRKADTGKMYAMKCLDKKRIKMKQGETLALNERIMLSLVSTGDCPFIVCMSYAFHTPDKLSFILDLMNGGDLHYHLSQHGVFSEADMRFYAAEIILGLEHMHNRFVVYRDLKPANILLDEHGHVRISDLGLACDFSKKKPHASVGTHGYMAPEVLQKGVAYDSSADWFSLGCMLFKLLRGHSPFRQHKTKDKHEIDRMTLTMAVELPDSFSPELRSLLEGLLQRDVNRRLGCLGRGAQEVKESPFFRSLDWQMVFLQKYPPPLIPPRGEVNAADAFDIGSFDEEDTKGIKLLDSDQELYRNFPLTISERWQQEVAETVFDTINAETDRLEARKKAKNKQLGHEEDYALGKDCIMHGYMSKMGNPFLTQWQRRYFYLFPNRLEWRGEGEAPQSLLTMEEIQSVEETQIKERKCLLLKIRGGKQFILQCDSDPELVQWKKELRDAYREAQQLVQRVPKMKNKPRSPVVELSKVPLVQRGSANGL

SMILES | percent of DMSO control GFP [1] | GFP response vs DMSO [2] | percent response of DMSO control [3] | GFP response vs DMSO [4] | GFP response, % of DMSO [5] | double positive events [6] | inhibition [7] | superoxide response (% of plate) [8] | aptamer binding inhibition [9] | response [10] | inhibition [11] | response [12] | binding (% of control) [13] | efflux inhibition (fraction of control) [14] | inhibition [15] | differentiation response [16] | vesicle binding response [6]
C[N+](C)(C)CCOP(=O)(O)OP(=O)([O-])OC[C@H]1O[C@@H](n2ccc(N)nc2=O)[C@H](O)[C@@H]1O | 101% (inactive) | 113% (inactive) | 112% (inactive) | 82% (inactive) | 102% (inactive) | 68.8% | -12.9% (inactive) | 89.1% (inactive) | 2% (inactive) | 3.17% (inactive) | -4.05% (inactive) | -1.87% (inactive) | 101% (inactive) | -0.17 (inactive) | 10% (inactive) | -7.37% (inactive) | 
CCN1CCN(C(=O)N[C@@H](C(=O)N[C@@H]2C(=O)N3[C@@H]2SC(C)(C)[C@@H]3C(=O)O)c2ccccc2)C(=O)C1=O | 94.4% (inactive) | 122% (inactive) | 103% (inactive) | 74.3% (inactive) |  | 69.1% | -5.18% (inactive) | 109% (inactive) | 2% (inactive) | -5.92% (inactive) | 3.29% (inactive) | 1.38% (inactive) | 103% (inactive) | 0.16 (inactive) | 7% (inactive) | 3.28% (inactive) | 138% (inactive)
C[C@]12CC[C@@H]3c4ccc(OS(=O)(=O)O)cc4CC[C@H]3[C@@H]1CCC2=O | 90.6% (inactive) | 120% (inactive) | 96.6% (inactive) | 79.2% (inactive) |  | 73.4% | 5.49% (inactive) | 95.8% (inactive) | -3% (inactive) | 0.04% (inactive) | -3.24% (inactive) | 3.54% (inactive) | 104% (inactive) | -0.24 (inactive) | 11% (inactive) | 6.55% (inactive) | 292% (inactive)
COCCc1ccc(OCC(O)CNC(C)C)cc1 (configuration not stated) | 103% (inactive) |  | 98.9% (inactive) | 87.4% (inactive) | 97.6% (inactive) | 68.1% | 7.85% (inactive) |  | -2% (inactive) |  | -6% (inactive) | 1.04% (inactive) | 105% (inactive) | 0.21 (inactive) | 7% (inactive) | 5.13% (inactive) | 212% (inactive)
CCCCC[C@H](O)/C=C/[C@@H]1[C@@H](C/C=C\CCCC(=O)OC)[C@@H](O)C[C@H]1O | 97.4% (inactive) | 127% (inactive) | 99.2% (inactive) |  |  | 59.2% | -30.4% (inactive) | 171% (inactive) | 12% (inactive) | 4.64% (inactive) | -11.2% (inactive) | -0.57% (inactive) | 116% (inactive) | 0.05 (inactive) | 13% (inactive) | 2.46% (inactive) | 157% (inactive)
COc1ccc(CCN(C)CC(=O)Nc2cc(C)nc3ccccc23)cc1OC | 108% (inactive) |  | 104% (inactive) | 94% (inactive) | 94.9% (inactive) | 71.8% | 10.5% (inactive) | 103% (inactive) | 1% (inactive) | 7.03% (inactive) | -0.03% (inactive) | -0.15% (inactive) | 96.8% (inactive) | 0.05 (inactive) | 5% (inactive) | 5.6% (inactive) | 193% (inactive)
Cc1cccc(C)c1NS(=O)(=O)c1ccc(NC(=O)c2ccc(Cl)c([N+](=O)[O-])c2)cc1 | 97.7% (inactive) | 110% (inactive) | 116% (inactive) | 72.6% (inactive) |  | 62.8% | 9.37% (inactive) | 103% (inactive) | 0% (inactive) | -4.38% (inactive) | 4.81% (inactive) | 13% (inactive) | 100% (inactive) | -0.2 (inactive) | 9% (inactive) | 13.1% (inactive) | 163% (inactive)
C[C@]12C=CC(=O)C=C1CCC1C3CC[C@](O)(C(=O)CO)[C@@]3(C)CC3OC312 (some centres not stated) | 102% (inactive) |  | 95.8% (inactive) | 85.4% (inactive) | 101% (inactive) | 76.1% | 5.03% (inactive) | 87.7% (inactive) | 2% (inactive) | 2.49% (inactive) | -1.32% (inactive) | -0.61% (inactive) | 102% (inactive) | 0.22 (inactive) | 113% (active) | -13.6% (inactive) | 298% (inactive)
COc1ccc(-c2coc3cc(O)cc(O)c3c2=O)cc1 | 88.2% (inactive) | 99.9% (inactive) | 116% (inactive) | 72.6% (inactive) |  | 58.4% | 5.49% (inactive) | 106% (inactive) | 0% (inactive) | -6.34% (inactive) | 1.72% (inactive) | 1.71% (inactive) | 101% (inactive) | -0.28 (inactive) | 7% (inactive) | -9.83% (inactive) | 199% (inactive)
Cc1cc(C)c2c(CCl)cc(=O)oc2c1 | 98.7% (inactive) |  | 107% (inactive) | 127% (inactive) | 115% (inactive) | 60.3% | 33.8% (inactive) | 93% (inactive) | -2% (inactive) | -0.73% (inactive) | 2.3% (inactive) | 63.9% (active) | 96.2% (inactive) | 0.08 (inactive) | 4% (inactive) | 4.86% (inactive) | 174% (inactive)
